High-throughput results: PubChem, several laboratories
In the library only some 2.9% were active in any assay of this set; here they are far more common.
KKLEB tox = reduces viability of KKLEB cystic fibrosis airway cells; KKLEB CF airway cells viability, ATPlite luminescence, overnight; stronger effect = lower value; cells stimulated with P. aeruginosa culture filtrate; activity change (cytotoxicity), % at 5 µM; hit rate 0.36% among 360,000;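 active = corrected activity change at or below -50% at 5 µM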
Shn3 inh set2 = Schnurri-3 reporter inhibition in Clone20 osteoblasts. inhibition, % at 12.5 µM. hit rate 0.52% among 360,000. AID 588674. Clone20 osteoblast Shn3 3'UTR firefly luciferase, 24 h;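 active = mean inhibition of at least 75% with every replicate also reaching 75%; inconclusive = mean inhibition at least 75% but some replicate below; inactive = mean inhibition below 75%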
Peg3 prom inh = reduces Peg3 promoter-driven luciferase expression in HeLa; HeLa PEG-Prom luciferase reporter, luminescence, overnight; inhibition, % at 20 µM; hit rate 1.7% among 360,000;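 active = inhibition of at least 50% at 20 µM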
EBV LMP1 NFkB = reduces LMP1-driven NF-kappaB luciferase signal; AID 504558; hit rate 0.69% among 350,000; inhibition, % at 12.5 µM; LMP1-induced NF-kappaB luciferase reporter cells, luminescence; in the data active = inhibition above about 41%; inconclusive = no clear call, values can overlap the other calls
CF NFkB inh = inhibitors of cystic fibrosis induced NF-kB; hit rate 0.86% among 360,000; inhibition, % at 5 µM; KKLEB NF-kB-GFP reporter, PAF-induced, GFP fluorescence overnight;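 active = at least 50% inhibition at 5 µM, scaled per plate between neutral and stimulator controls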;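 also: PAF is a Pseudomonas aeruginosa culture filtrate used as stimulus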
HIF-2a inh = inhibitors of HIF-2a. 786-0 RCC cells HIF-2a reporter, luciferase luminescence, overnight. AID 624352. hit rate 0.72% among 360,000. inhibition, % at 18.8 µM;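 active = inhibition of the luminescence signal of 40% or more relative to plate controls, in a single-dose primary screen at 18.75 µM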
Mdm2 MdmX conf = Mdm2/MdmX (human) interaction inhibition, confirmed. hit rate 99% among 740. shares compounds with HIF-2a inh. inhibition, % at 8 µM. SaOS-2 split-luciferase Mdm2/MdmX complementation, luminescence;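 active = mean inhibition of the luminescence signal across two replicates at or above 26 percent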
Target sequence (O15151 whole entry, looked up): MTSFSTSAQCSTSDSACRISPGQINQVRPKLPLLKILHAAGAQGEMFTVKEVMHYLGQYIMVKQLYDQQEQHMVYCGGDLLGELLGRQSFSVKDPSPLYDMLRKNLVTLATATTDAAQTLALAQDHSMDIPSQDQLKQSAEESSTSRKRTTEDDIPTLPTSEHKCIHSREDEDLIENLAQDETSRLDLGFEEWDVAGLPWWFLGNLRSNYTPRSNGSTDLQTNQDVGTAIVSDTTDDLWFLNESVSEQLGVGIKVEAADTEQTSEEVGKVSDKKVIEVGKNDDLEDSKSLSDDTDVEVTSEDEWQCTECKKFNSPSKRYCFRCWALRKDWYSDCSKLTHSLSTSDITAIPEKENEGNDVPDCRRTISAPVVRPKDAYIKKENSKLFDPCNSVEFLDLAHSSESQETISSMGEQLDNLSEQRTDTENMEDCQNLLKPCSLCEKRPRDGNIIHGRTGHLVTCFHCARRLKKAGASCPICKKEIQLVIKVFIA
Target sequence (Q00987 whole entry, looked up): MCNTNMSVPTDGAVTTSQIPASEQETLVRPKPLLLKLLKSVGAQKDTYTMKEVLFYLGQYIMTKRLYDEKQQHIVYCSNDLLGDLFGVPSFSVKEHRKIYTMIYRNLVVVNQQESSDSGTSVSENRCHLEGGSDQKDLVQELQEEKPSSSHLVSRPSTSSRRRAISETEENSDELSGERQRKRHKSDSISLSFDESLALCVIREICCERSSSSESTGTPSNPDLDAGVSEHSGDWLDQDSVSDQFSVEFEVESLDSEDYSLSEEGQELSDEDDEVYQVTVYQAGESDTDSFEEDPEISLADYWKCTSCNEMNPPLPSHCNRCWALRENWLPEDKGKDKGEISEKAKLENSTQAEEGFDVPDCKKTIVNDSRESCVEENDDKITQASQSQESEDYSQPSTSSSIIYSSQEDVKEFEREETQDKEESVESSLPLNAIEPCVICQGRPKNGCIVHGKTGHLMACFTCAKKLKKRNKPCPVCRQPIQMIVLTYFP
HIF-2a inh conf = HIF-2a inhibition, single concentration confirmation. inhibition, % at 18.8 µM. shares compounds with HIF-2a inh. hit rate 56% among 1,800. AID 651580. 786-0 RCC cells, HIF-2a luciferase reporter luminescence, overnight;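 active = mean inhibition across four replicates of at least 40 percent at the single tested concentration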
HIF-1a counter = HIF-1a inhibition counter-screen for HIF-2a hits; shares compounds with HIF-2a inh; MiaPaCa-2 HIF-1a luciferase reporter, desferoxamine, overnight; inhibition, % at 18.8 µM; AID 651589; hit rate 72% among 1,800;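 active = mean inhibition of the reporter signal across four replicates at the single tested dose of 50% or more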
Of the large screens only hits and unclear results are named; the others gave an inactive call (follow-up assays come after a bar, where shown).

CC(C)(C)c1cc(C(c2cccnc2)N2CCN(CCO)CC2)cc(C(C)(C)C)c1O (stereo unspecified)	Shn3 inh set2 97, Peg3 prom inh 104, HIF-2a inh 89 | Mdm2 MdmX conf 103 | HIF-2a inh conf 80 | HIF-1a counter 75
CC(C)NCC(O)Cn1c2c(c3ccccc31)CCc1c-2cnn1-c1ccccc1 (stereo unspecified)	Peg3 prom inh 104.3, HIF-2a inh 41.0 | HIF-2a inh conf inactive | HIF-1a counter 105.4
C/C(=N\NC(=O)c1ccc(Cl)cc1)c1ccccn1	none
FC(F)(F)c1cccc(Sc2nc(-c3ccccc3)nnc2C(F)(F)F)c1	HIF-2a inh 44.5 (no result: Shn3 inh set2) | HIF-2a inh conf inactive | HIF-1a counter 69.9
C#CCOCCOCCOCCNc1nc(N2CCN(C(=O)CCCCCCCCCCNC(=O)Cn3cc(CCCCCN)nn3)CC2)nc(N2CCN(C(=O)CCCCCCCCCCNC(=O)[C@@H]([C@H](C)O)n3cc(C)nn3)CC2)n1	none
CC(=O)Nc1ccc(NC(=O)c2oc3cc(C)c(C)cc3c2C)cc1	HIF-2a inh 52.5 | HIF-2a inh conf 74.0 | HIF-1a counter inactive
O=C(Nc1ccc2ccccc2n1)c1ccccc1Cl	none
CCOC(=O)NC(=O)COC(=O)CCCSc1nc2ccccc2s1	HIF-2a inh 59.3 | HIF-2a inh conf 75.7 | HIF-1a counter inactive
Cc1cccc(N2CCN(C(=S)Nc3ccc4nc(N5CCN(C)CC5)cc(C)c4c3)CC2)c1C	KKLEB tox -73, Peg3 prom inh 104, EBV LMP1 NFkB 82, HIF-2a inh 82 | HIF-2a inh conf inactive | HIF-1a counter 105
CC1Nc2nc(N(C)C)[nH]c(=O)c2NC1C (stereo unspecified)	none
O=C(NCc1ccccc1)C1=C[C@@H](C2CC2)C[C@@H](OCc2ccc(CO)cc2)O1	none
COC(=O)C1=C(C)N(c2cc(C)cc(C)c2)/C(=C/c2ccc(O)cc2)C1=O	EBV LMP1 NFkB 51.6, HIF-2a inh 43.7 | HIF-2a inh conf inactive | HIF-1a counter 60.8
Cc1[nH]nc2c1C(c1cc(Br)cs1)C(C#N)=C(N)O2 (stereo unspecified)	CF NFkB inh 59.7, HIF-2a inh 42.8 | HIF-2a inh conf 40.4 | HIF-1a counter 91.9
Cc1nnc(SCC(=O)NC23CC4CC(CC(C4)C2)C3)n(N)c1=O	HIF-2a inh 68 | HIF-2a inh conf inactive | HIF-1a counter inactive
O=C(Nc1cccc(C(F)(F)F)c1)Nc1ccc(N2CCCC2)c(S(=O)(=O)Nc2ccccc2Cl)c1	KKLEB tox -58, Shn3 inh set2 92, Peg3 prom inh 64, CF NFkB inh 59 | Mdm2 MdmX conf 102
CC(C)CN(CCCNC(=O)CN1C(=O)COc2ccc(S(=O)(=O)N3CCOCC3)cc21)CC(C)C	none
CC(C)(C)c1ccc(-c2noc(CCC(N)=O)n2)cc1	EBV LMP1 NFkB 54, HIF-2a inh 87 | HIF-2a inh conf 94 | HIF-1a counter inactive
CCC(=O)c1ccccc1OCCCN1CCC(Cc2ccccc2)CC1	none
Cc1ccc(Sc2c([N+](=O)[O-])c(=O)n(C)c3ccccc23)cc1	HIF-2a inh 52 | HIF-2a inh conf inactive | HIF-1a counter 87
COc1cc2nc(N3CCN(c4cc(C)ccc4C)CC3)nc(N)c2cc1OC	Shn3 inh set2 94, Peg3 prom inh 102, HIF-2a inh 39 | Mdm2 MdmX conf 103 | HIF-2a inh conf inactive | HIF-1a counter 102
Cc1nn(CC(=O)NCc2ccco2)c(C)c1[N+](=O)[O-]	none
COc1cc(/C=N/NC(=O)C(=O)/C=C2\NC3(CCCC3)Cc3ccccc32)ccc1O	none
Cc1cccc(CS(=O)(=O)c2ncc(Cl)c(C(=O)NCc3ccc4c(c3)OCO4)n2)c1	Shn3 inh set2 94, Peg3 prom inh 103, CF NFkB inh 89, HIF-2a inh 62 | HIF-2a inh conf 49 | HIF-1a counter inactive
Cc1ccc2c(c1)=N/C(=N\c1[nH]c(O)c3ccccc13)N=2	Peg3 prom inh 90, HIF-2a inh 76 | HIF-2a inh conf inactive | HIF-1a counter 95
CS(=O)(=O)c1ccc(S(=O)CC(=O)OCc2ccccc2)c([N+](=O)[O-])c1 (stereo unspecified)	Shn3 inh set2 97, Peg3 prom inh 110, EBV LMP1 NFkB 49, CF NFkB inh 89, HIF-2a inh 91 | HIF-2a inh conf 52 | HIF-1a counter 106
CCC(=C(c1ccccc1)c1ccc(OCCN(C)C)cc1)c1ccccc1	none (no result: EBV LMP1 NFkB)
Nc1ccccc1C#CC(=O)c1ccccc1	KKLEB tox -85, Shn3 inh set2 99, Peg3 prom inh 104, CF NFkB inh 89, HIF-2a inh 89 | Mdm2 MdmX conf 103 | HIF-2a inh conf 57 | HIF-1a counter 105
Cc1ccc(-n2c(=O)[nH]c3c(C(N)=O)nc(C(C)C)nc32)cc1	none
OCCC1CN(Cc2nc3ccccc3s2)CCN1C1CCCC1 (stereo unspecified)	none (no result: Shn3 inh set2)
Cc1c(NC(=O)CSc2nnc3c4ccccc4n(CCc4ccccc4)c3n2)c(=O)n(-c2ccccc2)n1C	none | Mdm2 MdmX conf 101.0
COc1cc(CNC(=O)Nc2nc(C(N)c3ccccc3)cs2)cc(OC)c1OC (stereo unspecified)	none (no result: EBV LMP1 NFkB)
O=C(Nc1cccc2ncccc12)c1ccc(OCc2ccccc2)cc1	none
CCCCCCCCC[n+]1cccc2c3ccccc3ccc21	Shn3 inh set2 89, Peg3 prom inh 113, EBV LMP1 NFkB 48 | Mdm2 MdmX conf 101
Cc1ccccc1N(Cc1cc(=O)[nH]c2ccccc12)C(=O)CCl	Peg3 prom inh 58 | Mdm2 MdmX conf 102
CCCNC(=O)c1ccc2snnc2c1	none
Cn1c(COc2cccc3ccccc23)nnc1SCC(=O)OC1CCCCC1	HIF-2a inh 66.8 | HIF-2a inh conf inactive | HIF-1a counter inactive
Cc1ccc(S(=O)(=O)NC(=O)NC(C)c2ccc(F)cc2)cc1 (stereo unspecified)	none
CC(C)CC(CO)N1CCN(C(=O)c2ccc(Cl)c(Cl)c2)CCC1=O (stereo unspecified)	none
Cc1ncc(CO)c2cc(S(=O)(=O)c3ccc(F)cc3)c(=O)oc12	none
CCCNC(=O)CSc1nc2ccc(OCC)cc2s1	none
C/C(=N/Nc1nc(C)c(C)s1)c1cccc([N+](=O)[O-])c1	none
